Drawing on PubChem BioAssay, this text covers growth inhibition, inhibition and outcome for 20 compounds.

Assay [1] in a line: antimalarial activity against Dd2 strain (AID 2302;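 active = growth inhibition above 50% at the single 2 µM test dose, taken to imply half-maximal potency below 2 µM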;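 note: 0% = DMSO untreated growth and 100% = chloroquine plus artemisinin killed control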). The note with it: P. falciparum Dd2 in RBCs, LDH growth readout, 72 h; at 2 µM; hits give high values.
Assay [2] can be described thus: human hepatoma cell viability loss – ATP luminescence, cytotoxicity control for P. falciparum antimalarial project, primary screen (AID 2303;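 active = inhibition above 50%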;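 note: 0% = DMSO wells and 100% = digitonin-killed cells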). As to conditions: HepG2 viability, 24-48 h, at 10 µM, hits give high values.
Assay [3] deals with L-lactate dehydrogenase (Plasmodium falciparum (isolate CDC / Honduras)) (UniProt Q27743). Description: PfLDH activity inhibition – cell lysate, 3D7 strain, counter-screen for P. falciparum growth inhibition project (AID 2304).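 Note: 0% = vehicle and 100% = reference inhibitor.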 As to conditions: P. falciparum 3D7 crude extract, LDH APAD/NBT absorbance; at 2 µM; hits give high values. On the technique in general: Counterscreens check selectivity or assay interference.

Assay [4] can be described thus: inhibition of 3D7 malaria parasite growth – strain 3D7 (AID 2306).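 Note: 0% = DMSO wells and 100% = chloroquine plus artemisinin control wells.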 The note with it: P. falciparum 3D7 erythrocytic growth, LDH absorbance, 72 h; at 2 µM; hits give high values.
Assay [5] concerns the target Calcium-dependent protein kinase 1 (Plasmodium falciparum (isolate 3D7)) (UniProt P62344). Description: PfCDPK1 kinase inhibitors, biochemical, TCAMS library (AID 1159585; cut-off not given, nearly all actives have IC50 up to about 0.98 µM;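 note: inhibitors leave more ATP so luminescence rises with inhibition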). As to conditions: recombinant PfCDPK1, Kinase-Glo ATP depletion luminescence. Background: Kinase-Glo measures the ATP left after a reaction by luminescence.
In assay [6] the target is Plasmodium falciparum protein kinase 6 (PK6, PF3D7_1337100) (UniProt Q8IDW1). Description: PfPK6 kinase inhibitors, biochemical, TCAMS library (AID 1159586). The note with it: recombinant PfPK6, Kinase-Glo ATP depletion luminescence.
Assay [7] concerns the target Protein kinase 7 (PK7), Plasmodium falciparum 3D7 (PF3D7_0213400) (UniProt Q7YTF7). Description: inhibition of Plasmodium PK7 catalytic activity – biochemical, TCAMS antimalarial set, Kinase-Glo luminescence (AID 1159587). The note with it: recombinant PfPK7, Kinase-Glo ATP depletion luminescence.
The target in assay [8] is Calcium-dependent protein kinase 4 (Plasmodium falciparum (isolate 3D7)) (UniProt Q8IBS5). Description: PfCDPK4 kinase inhibitors, biochemical, TCAMS library (AID 1159588; cut-off not given, nearly all actives have IC50 up to about 0.91 µM). As to conditions: recombinant PfCDPK4, Kinase-Glo ATP depletion luminescence.

Each structure is given as a SMILES string. Values without a mark were called inactive. For some of these results: Potency and affinity values are given separately. Active and inactive are the calls of the source. Unless noted, the rule behind the calls is not given here.

Chain of Calcium-dependent protein kinase 4 (Plasmodium falciparum (isolate 3D7)) (Q8IBS5 whole entry, looked up): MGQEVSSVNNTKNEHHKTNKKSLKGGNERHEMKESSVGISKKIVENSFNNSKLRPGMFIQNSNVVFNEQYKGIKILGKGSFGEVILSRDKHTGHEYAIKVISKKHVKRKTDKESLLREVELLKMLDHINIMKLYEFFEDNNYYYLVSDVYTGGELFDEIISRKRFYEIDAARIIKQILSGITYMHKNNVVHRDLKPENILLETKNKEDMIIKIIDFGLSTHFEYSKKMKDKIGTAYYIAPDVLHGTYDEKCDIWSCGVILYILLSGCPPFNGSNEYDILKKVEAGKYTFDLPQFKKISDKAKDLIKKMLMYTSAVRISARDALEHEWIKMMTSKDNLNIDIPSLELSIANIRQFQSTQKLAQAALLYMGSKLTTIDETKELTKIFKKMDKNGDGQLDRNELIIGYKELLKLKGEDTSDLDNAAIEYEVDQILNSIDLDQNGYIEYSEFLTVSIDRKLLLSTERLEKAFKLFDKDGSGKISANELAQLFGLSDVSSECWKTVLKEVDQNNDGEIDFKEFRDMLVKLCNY
Chain of Plasmodium falciparum protein kinase 6 (PK6, PF3D7_1337100) (Q8IDW1 1-305): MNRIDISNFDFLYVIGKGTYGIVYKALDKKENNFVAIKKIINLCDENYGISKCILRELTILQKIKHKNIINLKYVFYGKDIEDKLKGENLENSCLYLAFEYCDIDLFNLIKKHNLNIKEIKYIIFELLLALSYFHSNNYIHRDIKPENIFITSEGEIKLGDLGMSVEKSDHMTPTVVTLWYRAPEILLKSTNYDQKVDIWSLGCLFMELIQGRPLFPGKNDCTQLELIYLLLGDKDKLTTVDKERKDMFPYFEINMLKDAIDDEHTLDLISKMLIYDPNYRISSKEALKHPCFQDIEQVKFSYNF
Chain of Protein kinase 7 (PK7), Plasmodium falciparum 3D7 (PF3D7_0213400) (Q7YTF7 1-343): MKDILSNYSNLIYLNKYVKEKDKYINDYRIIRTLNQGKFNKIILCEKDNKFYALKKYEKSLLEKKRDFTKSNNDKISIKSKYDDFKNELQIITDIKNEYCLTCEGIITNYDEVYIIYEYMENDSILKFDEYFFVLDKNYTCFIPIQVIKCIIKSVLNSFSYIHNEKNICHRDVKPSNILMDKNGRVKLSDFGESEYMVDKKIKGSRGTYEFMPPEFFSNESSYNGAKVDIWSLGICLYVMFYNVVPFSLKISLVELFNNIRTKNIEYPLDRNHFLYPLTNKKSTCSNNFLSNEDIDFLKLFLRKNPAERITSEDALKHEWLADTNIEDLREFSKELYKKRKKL
Chain of L-lactate dehydrogenase (Plasmodium falciparum (isolate CDC / Honduras)) (Q27743 whole entry, looked up): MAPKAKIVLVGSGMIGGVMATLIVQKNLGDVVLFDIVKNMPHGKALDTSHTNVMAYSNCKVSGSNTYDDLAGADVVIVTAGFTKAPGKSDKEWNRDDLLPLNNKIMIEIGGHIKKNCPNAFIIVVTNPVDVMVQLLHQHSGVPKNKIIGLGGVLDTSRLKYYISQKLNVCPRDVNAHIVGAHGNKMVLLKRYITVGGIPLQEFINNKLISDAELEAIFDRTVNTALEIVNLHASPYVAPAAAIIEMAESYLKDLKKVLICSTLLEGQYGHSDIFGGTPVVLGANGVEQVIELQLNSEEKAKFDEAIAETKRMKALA
Chain of Calcium-dependent protein kinase 1 (Plasmodium falciparum (isolate 3D7)) (P62344 whole entry, looked up): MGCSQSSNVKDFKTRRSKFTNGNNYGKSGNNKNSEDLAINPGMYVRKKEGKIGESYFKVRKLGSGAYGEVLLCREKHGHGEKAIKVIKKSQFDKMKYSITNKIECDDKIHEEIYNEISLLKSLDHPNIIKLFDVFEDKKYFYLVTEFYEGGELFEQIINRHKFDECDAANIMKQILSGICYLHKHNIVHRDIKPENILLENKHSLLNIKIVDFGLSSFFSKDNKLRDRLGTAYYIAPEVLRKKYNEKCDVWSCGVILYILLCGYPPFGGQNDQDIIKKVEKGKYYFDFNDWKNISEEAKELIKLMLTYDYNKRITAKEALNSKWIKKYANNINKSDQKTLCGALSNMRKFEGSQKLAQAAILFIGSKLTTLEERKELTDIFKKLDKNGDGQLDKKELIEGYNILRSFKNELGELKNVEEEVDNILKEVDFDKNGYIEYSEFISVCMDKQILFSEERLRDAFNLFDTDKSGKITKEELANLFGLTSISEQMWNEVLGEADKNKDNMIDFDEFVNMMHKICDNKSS

For the compound `Oc1c(CN2CCC(Cc3ccccc3)CC2)cc(Cl)c2cccnc12`, the results for the growth inhibition in assay [1] and in assay [4] were 94% (active) and 96% (active), respectively. Moreover, the values for the inhibition in assay [2] and in assay [3] were 49% and 4%, respectively. Besides, the outcome in assay [5], in assay [6], in assay [7] and in assay [8] was inactive.

As to `FC(F)(F)c1ccc2nc(-c3ccc(-c4ccc(CNCc5cnn(-c6ccccc6)n5)cc4)cc3)[nH]c2c1`, the results for the growth inhibition in assay [1] and in assay [4] were 76% (active) and 100% (active), respectively. Also, the inhibition (commonly the drop in the measured response relative to a control, in per cent) in assay [2] was 35%; in assay [3], -1%. In addition, the outcome in assay [5], in assay [6], in assay [7] and in assay [8] was inactive.

Regarding `CCCCCN1CCCCC(NS(=O)(=O)c2ccc(C(=O)Nc3ccc(C(F)(F)F)cc3)cc2)C1` (stereo not given), the figures for the growth inhibition in assay [1] and in assay [4] were -4% and 89% (active), respectively. The inhibition in assay [2] was 34%; in assay [3], -2%. Besides, the outcome in assay [5], in assay [6], in assay [7] and in assay [8] was inactive.

`CC(C)COc1ccc(Cl)cc1Cc1nc(-c2nc3nc(N4CCN(C)CC4)ccc3[nH]2)cs1`: the figures for the growth inhibition in assay [1] and in assay [4] were 27% and 99% (active), respectively. In addition, the inhibition was 29% in assay [2] and -6% in assay [3]. The result in assay [5], in assay [6], in assay [7] and in assay [8] was inactive.

With `COc1ccc(CN2CCC(CNC(C)c3cccc4ccccc34)CC2)cc1` (stereo not given), the growth inhibition was 26% in assay [1] and 102% (active) in assay [4]. Also, the inhibition in assay [2] is 58% (active); in assay [3], -2%. Also, the outcome in assay [5], in assay [6], in assay [7] and in assay [8] was inactive.

For the compound `CC(=O)Nc1cccc(/C=C/C(=O)N2CCC(N3CCCCC3)CC2)c1`, the growth inhibition in assay [1] is 0%; in assay [4] it was 96% (active). Further, the inhibition in assay [2] and in assay [3] was 1% throughout. Besides, the outcome in assay [5], in assay [6], in assay [7] and in assay [8] was inactive.

For `Clc1cccnc1N1CCN(c2ncccc2Cl)CC1`, the figures for the growth inhibition in assay [1] and in assay [4] were 0% and 97% (active), respectively. For the same compound, the values for the inhibition in assay [2] and in assay [3] were 2% and 4%, respectively. In addition, the result in assay [5], in assay [6], in assay [7] and in assay [8] was inactive.

Consider `CCCC(CNCc1cccc(C)c1)CNc1cc(=O)c2ccccc2[nH]1` (stereo not given), for which the growth inhibition is 89% (active) in assay [1] and 99% (active) in assay [4]. Further, the figures for the inhibition in assay [2] and in assay [3] were -2% and -7%, respectively. For the same compound, the result in assay [5], in assay [6], in assay [7] and in assay [8] was inactive.

`COc1ccc(CN2CCC(NCc3cccc([N+](=O)[O-])c3)CC2)cc1`: the growth inhibition in assay [1] was 3%; in assay [4], 92% (active). In addition, the inhibition in assay [2] is 6%; in assay [3], 2%. The outcome in assay [5], in assay [6], in assay [7] and in assay [8] was inactive.

Take `COc1ccc(CNC(=O)Nc2cc3cc(-c4ccc(CN5CCCC5)cc4)ccc3n3c(C)nnc23)cc1`: the growth inhibition is 100% (active) in assay [1] and 101% (active) in assay [4]. The results for the inhibition in assay [2] and in assay [3] were 100% (active) and -3%, respectively. Besides, the outcome in assay [5], in assay [6], in assay [7] and in assay [8] was inactive.

`Clc1ccc2nnc(-c3c(Cl)cccc3Cl)n2n1`: the growth inhibition in assay [1] was 60% (active); in assay [4], 96% (active). The inhibition in assay [2] is 29%; in assay [3], -3%. For the same compound, the outcome in assay [5], in assay [6], in assay [7] and in assay [8] was inactive.

Consider `Cc1ccc(NC(=O)c2ccc(C(=O)NC3CCN(CC4CCCCC4)CC3)cc2)cc1`, for which the growth inhibition in assay [1] was 0%; in assay [4], 93% (active). Also, the inhibition in assay [2] is 36%; in assay [3], -6%. Also, the result in assay [5], in assay [6], in assay [7] and in assay [8] was inactive.

For `CCCc1cc(=O)[nH]c(-n2nc(C)cc2NC(=O)C(CC)c2ccccc2)n1` (stereo not given), the results for the growth inhibition in assay [1] and in assay [4] were 63% (active) and 94% (active), respectively. Further, the inhibition is 41% in assay [2] and -2% in assay [3]. In addition, the result in assay [5], in assay [6], in assay [7] and in assay [8] was inactive.

In the case of `CC(=O)Nc1ccc(CN(Cc2ccc(F)cc2)Cc2ccc3c(c2)OCO3)cc1`, the values for the growth inhibition in assay [1] and in assay [4] were 87% (active) and 91% (active), respectively. Besides, the results for the inhibition in assay [2] and in assay [3] were 3% and 6%, respectively. Also, the result in assay [5], in assay [6], in assay [7] and in assay [8] was inactive.

`C=Cc1ccccc1C1(O)CCN(CCCCNC(=O)c2ccc(-c3ccc(C#N)cc3)cc2)CC1`: the growth inhibition was 64% (active) in assay [1] and 88% (active) in assay [4]. Further, the inhibition in assay [2] was 27%; in assay [3], 0%. Further, the outcome in assay [5], in assay [6], in assay [7] and in assay [8] was inactive.

As for `O=C(NCCNc1ccnc(Nc2ccc(F)cc2)n1)c1cc2ccccc2s1`, the growth inhibition is 34% in assay [1] and 99% (active) in assay [4]. Further, the results for the inhibition in assay [2] and in assay [3] were -1% and -11%, respectively. For the same compound, the outcome in assay [5], in assay [6], in assay [7] and in assay [8] was inactive.

`O=C(Nc1cccc(CN2CCN(Cc3ccc(O)cc3)CC2)c1)c1ccc(-c2ccccc2)cc1`: the values for the growth inhibition in assay [1] and in assay [4] were 67% (active) and 101% (active), respectively. The inhibition in assay [2] is 40%; in assay [3] it was 1%. For the same compound, the result in assay [5], in assay [6], in assay [7] and in assay [8] was inactive.

`COc1c(CNCCCCCCNCc2cc(Cl)c3ccccc3c2OC)cc(Cl)c2ccccc12`: the growth inhibition in assay [1] is 45%; in assay [4], 96% (active). In addition, the inhibition is 100% (active) in assay [2] and -4% in assay [3]. The result in assay [5], in assay [6], in assay [7] and in assay [8] was inactive.

Consider `COc1ccc(C(c2ccc(N(C)C)cc2)c2ccc(N(C)C)cc2)cc1`, for which the growth inhibition is 99% (active) in assay [1] and 101% (active) in assay [4]. Also, the figures for the inhibition in assay [2] and in assay [3] were 72% (active) and 1%, respectively. For the same compound, the result in assay [5], in assay [6], in assay [7] and in assay [8] was inactive.

For `CC[C@H]1CN(CCCn2c3ccccc3c3ccccc32)[C@@H](CC)CN1`, the growth inhibition in assay [1] was -3%; in assay [4] it was 89% (active). The inhibition in assay [2] is 69% (active); in assay [3], -6%. The result in assay [5], in assay [6], in assay [7] and in assay [8] was inactive.
